JMJD2A Tudor inh – qHTS Assay for Inhibitors of JMJD2A-Tudor Domain | AlphaScreen JMJD2A-Tudor / H3K4me3 peptide binding | Lysine-specific demethylase 4A (Homo sapiens), O75164 | Potency, µM (doses to about 114 µM), inactives show top-dose activity change, negative = inhibition, hits mostly inhibitors | 390,000 tested, 4.4% active | AID 504339, 2011; further: on the % scale 0 is the no-effect control and ±100 the full control effect; nearly all actives have a fitted effect of over 50% in size
Sfp inh – qHTS Assay for Inhibitors of Bacillus subtilis Sfp phosphopantetheinyl transferase (PPTase); 4'-phosphopantetheinyl transferase ffp (Bacillus subtilis), Q9F4F7; Biochemical Sfp PPTase activity, qHTS; Potency, µM, inactives show largest response in the series, negative = inhibition, most hits filed as inhibitors; 310,000 tested, 3.5% active;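 further: the enzyme is Sfp with the accession as filed and its product quenches rhodamine fluorescence; 0% = enzyme reaction without inhibitor and -100% = no enzyme wells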
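Reaction rates are the 30-min fluorescence difference (ex 525, em 598 nm) in wells containing 15 nM Sfp, 5 uM rhodamine-CoA and 12.5 uM BHQ-2-YbbR at pH 7.6 with 10 mM MgCl2.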
L3MBTL1 block – qHTS Assay for the Inhibitors of L3MBTL1 | Potency, µM (doses to about 57.1 µM), without a hit: at the highest dose activity, negative = inhibition, hits mostly inhibitors | AlphaScreen L3MBTL1–H3K9me1 peptide binding | 230,000 tested, 0.66% active | Lethal(3)malignant brain tumor-like protein 1 (Homo sapiens), Q9Y468; further: on the % scale 0 is the no-effect control and ±100 the full control effect; nearly all actives have a fitted effect of over 60% in size
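L3MBTL1 50 nM + b-AHA-H3(1-15)K9me1 75 nM, 30 min RT; compound added, 30 min RT; streptavidin donor/Ni-chelate acceptor beads 10 ug/mL each final, 30 min RT dark; AlphaScreen read.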
BAZ2B inh – qHTS Assay for Inhibitors of BAZ2B. Bromodomain adjacent to zinc finger domain protein 2B (Homo sapiens), Q9UIF8. AlphaScreen BAZ2B-H3K14Ac peptide displacement. Potency, µM (doses to about 114 µM), without a hit: at the highest dose activity change, negative = inhibition, usual class: inhibitors. 360,000 tested, 4.4% active; further: on the % scale 0 is the no-effect control and ±100 the full control effect; nearly all actives have a fitted effect of over 60% in size
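In this displacement format the biotinylated H3(5-23) peptide acetylated at Lys14 serves as ligand at 50 nM, with BAZ2B at 50 nM in PBS pH 7.4 containing 0.01% Tween-20. Donor and acceptor beads are 10 ug/mL final.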
G9a block – qHTS Assay for Inhibitors of Histone Lysine Methyltransferase G9a. 350,000 tested, 8.8% active. Potency, µM (titrated, usually from 102 µM), without a hit: at the top dose activity, negative = inhibition, hits mostly inhibitors. G9a H3K9 monomethylation, AlphaScreen, 2 h; further: on the % scale 0 is the no-effect control and ±100 the full control effect; nearly all actives have a fitted effect of over 75% in size
Target sequence (Q96KQ7 913-1193 limits assumed): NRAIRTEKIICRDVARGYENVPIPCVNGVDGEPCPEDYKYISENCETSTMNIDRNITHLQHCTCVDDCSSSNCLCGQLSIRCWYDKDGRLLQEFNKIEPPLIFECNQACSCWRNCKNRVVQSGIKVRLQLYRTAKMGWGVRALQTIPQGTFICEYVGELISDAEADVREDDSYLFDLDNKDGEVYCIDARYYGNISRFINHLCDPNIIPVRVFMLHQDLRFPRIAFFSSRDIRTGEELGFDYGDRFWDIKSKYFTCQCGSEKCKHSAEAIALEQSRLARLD
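G9a (20 nM) was preincubated 15 min with compound, then reacted 2 h at room temperature with 500 nM biotin-H3K9 peptide and 20 µM SAM. Monomethyl-H3K9 detected by AlphaScreen using anti-H3K9me1 antibody.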
HP1b chromo inh – HTS for Inhibitors of HP1-beta Chromodomain Interactions with Methylated Histone Tails | AlphaScreen HP1-beta / biotin-H3K9me3 peptide binding | Potency, µM (highest dose often 114 µM), inactives show top-dose activity change, negative = inhibition, most hits filed as inhibitors | 390,000 tested, 0.56% active; further: nearly all actives have a fitted effect of over 70% in size
Target sequence (P83916 whole entry, looked up): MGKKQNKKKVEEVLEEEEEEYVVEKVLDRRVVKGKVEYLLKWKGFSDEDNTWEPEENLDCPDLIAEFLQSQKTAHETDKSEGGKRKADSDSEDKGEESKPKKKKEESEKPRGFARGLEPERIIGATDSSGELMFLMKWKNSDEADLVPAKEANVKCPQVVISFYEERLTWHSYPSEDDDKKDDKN
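Compound inhibition of the preformed complex between 50 nM HP1-beta and 50 nM biotinylated H3K9me3 peptide was read by AlphaScreen. Buffer was PBS pH 7.4 with 0.01% Tween-20. Incubations ran 30 min at room temperature, with 10 ug/mL donor/acceptor beads.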
* hit, by the source's call; ? = inconclusive; / = no result given; [ ] = dose if it differs, or a comment. Most compounds without a hit are left out; they make up all but 12% or so of the library. The call rests on the fitted dose curve; in most records, active means well fitted curve in the direction sought with a large enough effect; inconclusive means small, poorly fitted or top-dose-only effect, or another doubt; inactive means no such curve, though single readings can be large; an effect the other way counts as inactive or inconclusive. Potency means the concentration at half of the fitted maximal effect.

SMILES	JMJD2A Tudor inh	Sfp inh	L3MBTL1 block	BAZ2B inh	G9a block	HP1b chromo inh
Cc1ccc(S(=O)Cc2ccc(C(=O)NCc3ccc(OC(C)C)cc3)o2)cc1 (centres undefined)	-19.0%	/	/	-12.3%	-32.7%[59 µM]	2.2%
CCN(CC(=O)Nc1ccccc1C(F)(F)F)C(=O)c1cc(-c2cccs2)nn1-c1ccccc1	-13.7%	-5.1%	/	0.0%	/	15.6%
Cc1nnc(NC(=O)c2ccc(S(=O)(=O)N3CC(C)OC(C)C3)cc2)o1 (centres undefined)	2.82µM*	?	/	25.1µM*	8.5%	33.7%
COc1ccccc1NS(=O)(=O)c1ccc2nc(CCl)[nH]c2c1	-18.7%	-19.9%	/	-29.3%	20µM*	16.9%
Nc1ccccc1-c1ccccc1N	-9.7%	-5.0%	37.5%	-13.0%	14.4%[0.501 µM]	17.1%
Cc1ccc2cccc(OC(=O)/C=C\c3ccccc3)c2n1	20µM*	19.1%	0.8%	-11.1%	9.8%	20.6%
CC(=O)N1CCCc2cc(S(=O)(=O)N3CCCC(C(=O)N4CCN(c5cc(C)ccc5C)CC4)C3)ccc21 (centres undefined)	3.98µM*	-8.7%	/	-30.6%[57.1 µM]	1.6%	19.4%
Cc1cc(C)n(-c2nnc(C)n2N)n1	?	9.0%	3.8%	-13.7%	50.1µM*	6.1%
Fc1ccc(OCCCCN2CCOCC2)cc1	-4.5%	-1.1%	/	-11.3%	-5.5%[59 µM]	23.4%
COc1ccc(/C=C2/CCc3ccccc3C2=O)cc1OC	-12.3%	-14.9%	-10.2%	?	-1.4%[59 µM]	20.2%
C=CCOc1c(Br)cc(CNc2ccc3[nH]c(=O)[nH]c3c2)cc1OCC	-22.8%	6.5%	-13.6%	-18.9%	/	1.0%
O=C(CSc1nc2ccccc2[nH]1)N1CCN(S(=O)(=O)c2ccc(Cl)cc2)CC1	-10.2%	-23.5%	/	0.6%	35.5µM*	42.0%
C=CCSc1nccc(=O)[nH]1	50.1µM*	10.3%	0.7%	6.5%	17.6%[59 µM]	22.0%
CCC(CC)=N/N=C/c1c(O)n(CC)c2cc(C3=NNC(=O)CC3)ccc12	-21.7%	?	?	-27.7%	3.55µM*	26.9%
CC1OC(n2cc(F)c(=O)[nH]c2=O)C(O)C1O (centres undefined)	/	17.1%	/	/	/	/
Cc1ccc(-n2ncc(C(=O)N3CCCCC3)c2C2CCN(C(=O)OC(C)(C)C)CC2)c(C)c1	-15.5%	/	/	1.6%[57.1 µM]	-17.2%[59 µM]	7.2%
CCN(CC)CCNC(=O)c1c(C)oc2ncn(C)c(=O)c12	4.2%	/	/	10.4%[57.1 µM]	1.9%[59 µM]	38.6%
COc1cc(=O)[nH]c(SC(C)C(=O)Nc2nc3c(s2)CCCC3)n1 (centres undefined)	7.7%	18.5%	/	-3.8%	-24.2%	29.2%
Cc1ccc(-n2nc(CO)c(C(=O)NCCCCc3ccccc3)n2)cc1C	6.9%	/	/	0.6%	14.2%[59 µM]	28.9%
CCOc1ccc(S(=O)(=O)NCC(c2cccs2)S(=O)(=O)c2ccc(C)cc2)cc1 (centres undefined)	-11.7%	/	/	2.8%	-29.2%[59 µM]	43.3%
CSCC[C@H](NC(=O)[C@H](CC(C)C)NC(=O)CNC(=O)[C@H](Cc1ccccc1)NC(=O)[C@H](Cc1ccccc1)NC(=O)[C@H](CCC(N)=O)NC(=O)[C@H](CCC(N)=O)NC(=O)[C@@H]1CCCN1C(=O)[C@H](CCCCN)NC(=O)[C@@H]1CCCN1C(=O)[C@@H](N)CCCN=C(N)N)C(N)=O	/	-14.6%	/	/	/	/
CCN(CC)C(=S)SC1=CCS(=O)(=O)C1	3.0%[11.4 µM]	79.4µM*	/	/	20µM*	45.4%
FC(F)(F)c1cccc(NC(=S)NCc2ccccn2)c1	-18.5%	-7.1%	2.6%	-6.7%	-18.2%[59 µM]	27.2%
O=C(NCc1ccc(F)cc1)c1cnc(N2CCOCC2)c2ccccc12	1.3%	/	/	11.1%	4.8%[59 µM]	30.5%[57 µM]
COc1ccc2c(c1)O[C@@H](c1cccc(C(F)(F)F)c1)[C@H](OC(=O)NCCOc1ccccc1)C2=O	/	-28.2%	/	/	/	/
SMILES	JMJD2A Tudor inh	Sfp inh	L3MBTL1 block	BAZ2B inh	G9a block	HP1b chromo inh
COc1cccc(CNC(=O)C2=C(C)C(=O)OC23CCCCCC3)c1	-16.8%	/	/	-1.3%	-4.7%[59 µM]	30.4%
CCC1Oc2ccc(C)cc2N(CC(=O)N2CCN(c3ccccc3OC)CC2)C1=O (centres undefined)	-25.1%	/	/	2.3%	-1.5%[59 µM]	3.3%
Cc1c(Cl)cccc1NC(=S)NC1CC1	4.2%	-8.5%	3.9%	-22.1%	?	39.9%
COc1ccccc1N1CC(C(=O)Nc2nnc(SCc3ccccn3)s2)CC1=O (centres undefined)	-12.5%	-13.8%	0.6%	-37.1%	?	24.5%
S=c1[nH]nc(COc2ccccc2)n1/N=C/c1ccc(Cl)cc1Cl	-14.2%	-0.7%	/	4.5%	?	1.8%
CC(C)C(=O)OCC(=O)Nc1ccc(N=Nc2ccccc2)cc1	35.5µM*	-4.7%	?	39.8µM*	44.7µM*	?
CN(C)c1ccc(/C=N/NC(=O)c2ccccc2Cl)cc1	-31.2%	7.8%	-15.5%	-35.4%	39.8µM*	-7.1%
O=C(COc1ccc(-c2ccccc2)cc1)N1CCCC1	-9.2%	9.7%	-8.3%	?	35.5µM*	22.1%
CCOC(=O)c1[nH]c(C)c(C(=O)NCc2ccc(C)cc2)c1C	-3.6%	1.5%	/	-6.1%	-3.0%	17.7%
CCN(CC)CCNC(=O)c1ccc(NC(=O)c2ccc(Cl)c(S(=O)(=O)N3CCCCCC3)c2)cc1	?	50.1µM*	-12.0%	-16.5%	/	-23.8%
Clc1ccc(-c2csc(-c3cccnc3)n2)s1	52.8%	-13.1%	/	2.7%	39.8µM*	114.4%
COc1ccc(Cl)cc1NS(=O)(=O)c1c(C)nc2scc(C)n2c1=O	-15.4%	/	/	-10.3%	16.9%[59 µM]	39.3%
CCCC(=O)N(c1ccc2oc(=O)sc2c1)S(=O)(=O)c1ccccc1	-7.5%	14.1µM*	-14.5%	-2.4%	-31.9%[12.7 µM]	26.7%
O=C(CCn1c(=O)c2cccn2c2cccnc21)NCc1cccc(Br)c1	-7.0%	/	/	-12.5%	6.8%[59 µM]	34.1%
COC(=O)c1c(NC(=O)CCCOc2ccc(C(C)(C)C)cc2)sc2c1C(C(=O)OC)CC2 (centres undefined)	56.2µM*	/	/	28.2µM*	1.41µM*	-24.0%

Screening data as filed in PubChem.
